Results reported in PubChem BioAssay (NCI).
Compounds without any hit were thinned out: in the full panel of roughly 83,000, 20% have a hit.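 Plates (96-well) were seeded with cells, treated with compound at one concentration, and incubated for 48 hours before percent growth was determined.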 Unmarked numbers belong to inactive results. Activity calls are given as the source filed them. Rule for the calls: active = growth percent below 10; inactive = the rest.

Tests used:
Test in all cases: NCI-60 one-dose screen, 48 h (100 = growth as untreated, 0 = no growth, -100 = all killed)
Conditions in all cases: 10 µM
RPMI-8226 leukemia = test system: RPMI-8226 leukemia
OVCAR-8 ovarian = test system: OVCAR-8 ovarian
OVCAR-5 ovarian = test system: OVCAR-5 ovarian
OVCAR-4 ovarian = test system: OVCAR-4 ovarian
SK-OV-3 ovarian = test system: SK-OV-3 ovarian
OVCAR-3 ovarian = test system: OVCAR-3 ovarian
HS 578T breast = test system: HS 578T breast
NCI/ADR-RES ovarian = test system: NCI/ADR-RES ovarian
T-47D breast = test system: T-47D breast
BT-549 breast = test system: BT-549 breast
MDA-MB-435 melanoma = test system: MDA-MB-435 melanoma
SW-620 colon = test system: SW-620 colon
MCF7 breast = test system: MCF7 breast
HCT-116 colon = test system: HCT-116 colon
HCC-2998 colon = test system: HCC-2998 colon
KM12 colon = test system: KM12 colon
IGROV1 ovarian = test system: IGROV1 ovarian

SMILES | growth (RPMI-8226 leukemia) | growth (OVCAR-8 ovarian) | growth (OVCAR-5 ovarian) | growth (OVCAR-4 ovarian) | growth (SK-OV-3 ovarian) | growth (OVCAR-3 ovarian) | growth (HS 578T breast) | growth (NCI/ADR-RES ovarian) | growth (T-47D breast) | growth (BT-549 breast) | growth (MDA-MB-435 melanoma) | growth (SW-620 colon) | growth (MCF7 breast) | growth (HCT-116 colon) | growth (HCC-2998 colon) | growth (KM12 colon) | growth (IGROV1 ovarian) [%]
O=C(Nc1nc2ccccc2s1)Nc1ccc([N+](=O)[O-])cc1Cl | 36.9% | -26.4% (active) | 105% | -45.6% (active) | 63.9% | 38.1% | 70.7% | 14.4% | 61.7% | 16.2% | 40.4% | 95.6% | 74.3% | 18.7% | 76.1% | -32.4% (active) | 
Cc1cc(C)c2c(n1)sc1c(Nc3ccc(Cl)cc3)ncnc12 | 23.7% | 4.06% (active) | 29% | 84.4% | 35.2% | 33.3% | 76.5% |  | 23.4% | 29.8% | 27.3% | 34% | 16.5% | 15.1% | 54.4% | 43.1% | 
N#Cc1ncc(-c2ccc(C(F)(F)F)cc2)c(NCc2cc(C(F)(F)F)cc(C(F)(F)F)c2)n1 | -19.6% (active) | 30.6% | 57.3% | 21% | 62.6% | 11.4% | 36% | 25.5% | 9.88% (active) | 21.8% | 12.2% | 14.5% | 8.58% (active) | 7.85% (active) | 45% | 10.2% | 
CCN1CCC(CCOC)(CN2c3ccccc3Sc3ccc(Cl)cc32)C1 (configuration not stated) | 47.4% | 73.7% | 54.4% | 46.3% | 78.7% | 64.8% | 51.5% | 75.8% | 70.5% |  | 10.9% | 54% | 22.9% | 28.8% | 40.5% | 29.8% | 
COc1cc(/C=N/NC(=O)c2ccccc2Nc2ccnc(C(F)(F)F)c2)ccc1O | 90.8% | 101% | 116% |  | 98.9% | 109% | 97.4% | 143% | 116% | 116% | 106% | 104% | 86.8% | 102% | 123% | 114% | 123
COc1cc(-c2cc(/C=C/C(=O)c3ccc4c(c3)OCO4)[nH]n2)cc(OC)c1OC | -11.6% (active) | 76.6% | 83.3% | 76.6% | 99.2% | 77.7% | 86.6% | 78.5% | 40% | 60.9% | 31.2% |  | 17.3% | 31.4% | 103% | 18% | 
CCOC(=O)CNC(=O)CCCCSc1ncnc2nc[nH]c12 | 107% | 108% | 90.1% | 111% | 115% | 112% | 107% | 97.3% | 100% |  | 110% | 107% | 91.9% | 101% | -18% (active) | 108% | 
Cn1c([N+](=O)[O-])cnc1/C=C1\Oc2ccccc2C1=O | -7.1% (active) | -26% (active) | 0.959% (active) | 10.5% | -15.9% (active) | -21% (active) | -21.8% (active) | -5.9% (active) | 87.3% | -28.6% (active) | -86.8% (active) | -36.3% (active) | 1.82% (active) | 1.88% (active) | -73.6% (active) | -17.4% (active) | 
O=S(=O)(NCCNc1nccc(-c2c(-c3ccc(F)cc3)nc3sccn23)n1)c1ccc2ccccc2c1 | 60.2% | 69.6% | 130% | 96.2% | 85.2% | 87.9% | 111% | 84.4% | 61.9% | 92.5% | 56.4% | 97.5% | 38.2% | 61.8% | 82.6% | 75.6% | 
O=C(Nc1cccc(-n2cc(-c3ccncc3)c(-c3ccc(O)c(Cl)c3)n2)c1)c1ccc(N2CCOCC2)c(C(F)(F)F)c1 | -18% (active) | 30.7% | 37.8% | 69.3% | 64.2% | 60.4% | 33.5% | 43.1% | 36.4% | 47.2% | 53.9% | 36.3% | 24.6% | 26.7% | 23.6% | 14.9% | 
CC(C)(Cl)CCC1=C(Cl)C(=O)c2ccccc2C1=O | -28.9% (active) | 68% | 101% | 11.5% | 92.6% | 22.9% | 62.6% | 62.9% | -38.7% (active) | 66.5% | 66.4% | 7.89% (active) | -0.254% (active) | 17.2% | 74.3% | 35.7% | 
CCN(CC)CCCOCCCNc1cc(OC)cc2cccnc12 | 80.3% | 92.1% | 102% | 26.6% | 97.3% | 65.9% | 100% | 95.4% | 33.9% | 103% | 112% | 99.9% | -3.69% (active) | 94.5% | 83.9% | 102% | 
N=C1c2nc3n(c2C(=O)c2nc4n(c21)CCCC4)CCCC3 | 82.2% | 91.5% | -57.8% (active) | 96.2% | 95% | 98.4% | -28.7% (active) | 85.7% | 71.9% | -37.2% (active) | -82.5% (active) | 23.7% | -6.98% (active) | 65.8% | 87.3% | 66.7% | 
CCN(CC)CCOc1nc2ccc(OC)cc2c2c1-c1ccc(OC)cc1C2=O | -24.5% (active) | -60.1% (active) | 49.3% | -6.86% (active) | 30.9% | -94.2% (active) | 10.3% | 0.706% (active) | 68.7% | 65.1% | -22.7% (active) | -59.4% (active) | -58.6% (active) | -98.3% (active) | 38.6% | -82% (active) | 
COc1ccc(/C(=C2\O[C@@H]([C@H]3COC(C)(C)O3)[C@H]3OC(C)(C)O[C@@H]23)c2cc(OC)c(OC)c(OC)c2)cc1O | 63.7% | 68.3% | 95.4% | 99.2% | 38% | 48% | -22.2% (active) | 10.1% | 121% | 57.7% | -44.7% (active) | 15.4% |  | 54% | 102% | 26.7% | 
Nc1ccn(C2CC(O)C(CO)O2)c(=O)n1 (configuration not stated) | 112% | 106% | 92.4% | 114% | 105% | 123% | 111% | 102% | 103% |  | 107% | 113% | 103% | 109% | 2.98% (active) |  | 
COc1ccc(Cl)cc1C(=O)Nc1nc2ccc(Cl)cc2s1 | 80.5% | 88.9% | 124% |  | 91.9% | 103% | 102% | 102% | 47.2% | 97.7% | 97.6% | 101% | 41.7% | 53.2% | 102% | 94.8% | 65.9
Oc1[nH]c2ccc(Cl)cc2c1/C=c1/ccc2c(c1)N=C(c1cc(F)cc(F)c1)N=2 | 74.4% | 77% | 86.8% | 68.5% | 68% | 7.12% (active) | 63% | 54.2% | 88.4% | 81.9% | 1.43% (active) | 53.8% | 5.27% (active) | 52.2% | 86.2% | 44.4% | 
Cc1cc(Nc2ccc(Cl)cc2)nc(NCCCNc2ccnc3cc(Cl)ccc23)n1 | -59.8% (active) | -53.5% (active) | -5.16% (active) | -3.7% (active) | -78.7% (active) | -80.1% (active) | -53.4% (active) | 2.15% (active) | -90.2% (active) | -86.7% (active) | -88.6% (active) | -67.4% (active) | -100% (active) | -97.4% (active) | -88.9% (active) | -33.4% (active) | 
